Test results taken from PubChem BioAssay (NCI).
Where “and” joins values, the source holds several entries; their conditions need not be identical. Identical values can stand only once. The panel holds about 83,000 compounds, 20% with a hit somewhere; the sample as a whole holds those more often.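 Assay: single dose, 48 h. Readout: percent growth (0 = no net growth; negative = cell death). Active: <10.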 Unmarked numbers belong to inactive results. Calls of active or inactive are those of the source.

These compounds were tested on SK-OV-3 ovarian (assay: NCI-60 one-dose screen, 48 h (100 = growth as untreated, 0 = no growth, -100 = all killed)). Conditions: 10 µM.
Experimental: Growth inhibition of the SK-OV-3 human tumor cell line is measured as a screen for anti-cancer activity. Cells are grown in 96 well plates and exposed to the test compound for 48 hours. Compounds are tested at a single concentration, which is 10^-5 M for most compounds. The reported endpoint is percent growth (GI% or GIPRCNT), where numbers from 0 - 100% represent growth inhibition, and numbers from -100% - 0 represent cell death. For example, a value of 40 represents 60% growth inhibition. A value of 0 means no net growth occurred over the course of the experiment. A value of -40 indicates 40% of cells at the beginning of the experiment died by the end of the experiment. A value of -100 means all cells are dead at the end of the experiment.
NCI-60 Human Tumor Cell Lines Screen was performed using the standard one-dose NCI protocol, which is described in more detail at https://dtp.cancer.gov/discovery_development/nci-60/default.htm.
Compounds with GIPRCNT values below 10 were considered active. Activity score was based on GIPRCNT using the following formula: […]
Score is 0 for GIPRCNT values of 100 or above, 50 for GIPRCNT values of 0, and 100 for GIPRCNT values of -100.

SMILES	growth
O=C(O)c1c(Cl)c(Cl)c(Cl)c(Cl)c1-c1c2cc(I)c(=O)c(I)c-2oc2c(I)c(O)c(I)cc12	101% and 92.4% and 93.1%
CN(C)C(=O)c1ccc(SC(=S)NCc2ccccc2)cc1	108%
O=C(Nc1cccc(Br)c1)Oc1cccc2cccnc12	110%

Same assay, conditions: 10 µM unless noted

SMILES	growth
Nc1nc(N)c2nc(CNc3ccc(C(=O)NC(CCC(=O)O)C(=O)O)cc3)cnc2n1 (stereo not given)	53.9% and 44.2%
N#CSCc1ccc(Cl)c(CSC#N)c1	90.1%
COC(=O)c1nc(=S)[nH]c(C(=O)OC)c1C(=O)c1ccccn1	63.2%
CN(C)c1ccc(N=Nc2cccc3ccccc23)cc1	80.1%
C[n+]1c(/C=C/c2ccc([N+](=O)[O-])cc2)ccc2ccccc21	109%
O=C1N[C@H]2[C@H](CS[C@H]2CCCCC(=O)N(CCP(c2ccccc2)c2ccccc2)CCP(c2ccccc2)c2ccccc2)N1	111%
CC1OC2CC(=O)OC2C2=C1C(=O)c1c(O)cccc1C2=O (stereo not given)	21%
Cn1c2ccccc2c2nnc(N/N=C/c3ccccn3)nc21	-11.1% (active)
NC(N)=N/N=C/c1ccc([N+](=O)[O-])o1	116%
O=C(Oc1cccc2cccnc12)c1ccccc1	106%
S=C(N/N=C/c1ccccn1)Nc1ccccn1	36.4%
Nc1nc(N)c2c(ccc3c2ccn3Cc2cccc([N+](=O)[O-])c2)n1	-100% (active)
C=CCOc1ccc(N=NC(C#N)C#N)cc1	52.7%
COC(=O)Nc1nc2ccc(C(=O)c3ccccc3)cc2[nH]1	22.8% and 28.9% and 32.6%
O=C1c2cccnc2-c2nccc3c2c1nc1cc(Br)ccc13	-10.1% (active) and -96% (active)
CC(=O)ON=C1C=CC(=C(C#N)c2ccccc2)C=C1	55.7%
CC1=CC(O)C2CC1C2(C)C (stereo not given)	94.3% and 104%

SMILES	growth
CCCCCCCCCCCCCCCCCCOP(=O)([O-])OC1CC[N+](C)(C)CC1	35.9% and 48.2%
NC(=S)N/N=C/c1ccc(Cl)s1	109%
CN(Cc1cnc2nc(N)nc(N)c2n1)c1ccc(C(=O)NC(CCC(=O)O)C(=O)O)cc1 (stereo not given)	59.3%
CC1SC(=S)N(c2ccc(Cl)cc2)C1=O (stereo not given)	117% and 99.4%
CCCCCC(CCCCC)C(=O)O	98.4%
O=C1C2=C(Nc3cc([N+](=O)[O-])ccc3N2)OC1c1c2ccccc2cc2ccccc12 (stereo not given)	104%
O=C1c2ccccc2C(=O)c2sc(Nc3cccc(Cl)c3)nc21	86.9%
CCC(=O)Sc1ccccc1C(=O)Nc1ccc(Cl)cc1	87.3%
O=C(/C=C/c1cccc(Cl)c1)c1ccccc1	109% and 98.5%
CNC(=O)N/N=C/c1ccc([N+](=O)[O-])o1	109%
O=C(Nc1cccc(Br)c1)Oc1ccc(Cl)c2cccnc12	95.6% [100 µM]
Cn1c2c(c3ccccc31)CCN1C[C@@H]3CCCC[C@H]3C[C@@H]21	9.15% (active)
CC(=Nc1ccc(N(C)C)cc1)c1ccccc1	73%
O=C(Nc1ccccc1)Oc1c(Cl)c(Cl)c(Cl)c(Cl)c1Cl	102% and 90.5%
O=C1NC(=O)/C(=C/C=C/c2ccccc2)S1	74.7%
O=C(O)C1C2CC3C(OC(=O)C31)C2Br (stereo not given)	95.8% and 105%
NC(=O)/C=C/C(=O)c1c(Cl)cccc1Cl	59%

Same assay, conditions: 100 µM

SMILES	growth
O=C(O)c1c(Cl)c(Cl)c(Cl)c(Cl)c1-c1c2cc(I)c(=O)c(I)c-2oc2c(I)c(O)c(I)cc12	-73.9% (active)
CN(C)C(=O)c1ccc(SC(=S)NCc2ccccc2)cc1	108%
O=C(Nc1cccc(Br)c1)Oc1cccc2cccnc12	102%
